# Test results from PubChem BioAssay.
# Activity calls are given as the source filed them.
# What was measured:
# [1] = tested on: Plasmodium falciparum Sir2 (PF13_0152, Sir2A); assay: Plasmodium falciparum Sir2A binding compounds – biochemical, small-molecule microarray, 635 nm fluorescence, primary screen (AID 1098); settings: fluorescence 635 nm, higher = more signal;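 note: score merges spot fluorescence intensity with its signal-to-noise ratio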
# [2] = probe aDKK1 binding to arrayed compounds – biochemical, biotinylated probe, 635/667 nm fluorescence, primary screen (AID 1099); settings: small-molecule microarray, higher = more signal;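 note: score merges 667nm spot fluorescence with signal to noise across triplicate slides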
# [3] = probe aCHRDL2 binding to arrayed compounds – biochemical, biotinylated probe, 635/667 nm fluorescence, primary screen (AID 1100); settings: small-molecule microarray, higher = more signal
# [4] = change in splice reporter luminescence, either direction, cell-based, HEK293, spliceosome inhibition project, primary screen (AID 1101); settings: HEK293 splicing luciferase reporter, 24 h, higher = more signal, called active from +8 up or from −8 down;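 note: HEK293 cells carrying a splicing-competent luciferase reporter gene; test concentration not given here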
# [5] = biological target: Fibroblast growth factor 10 (Homo sapiens) (UniProt O15520); assay: compounds binding fibroblast growth factor 10 – biochemical, small-molecule microarray, 635 nm fluorescence, primary screen (AID 1102); settings: FGF10 binding, fluorescence 635 nm, higher = more signal
# Fibroblast growth factor 10 (Homo sapiens), sequence (O15520 whole entry, looked up): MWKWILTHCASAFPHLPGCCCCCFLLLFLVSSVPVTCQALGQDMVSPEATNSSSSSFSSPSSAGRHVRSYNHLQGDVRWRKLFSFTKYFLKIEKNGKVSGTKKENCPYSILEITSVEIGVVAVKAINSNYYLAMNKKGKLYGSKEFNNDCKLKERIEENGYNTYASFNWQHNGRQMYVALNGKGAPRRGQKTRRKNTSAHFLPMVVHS
# [6] = tested on: glycogen synthase kinase-3 (GSK3A per assay name; protocol says GSK3B); assay: compounds binding glycogen synthase kinase-3 – biochemical, small-molecule microarray, 635 nm fluorescence, GSK3A, primary screen (AID 1103); settings: fluorescence 635 nm, higher = more signal; note: the record names both GSK3A and GSK3B
# [7] = biological target: Epidermal growth factor receptor (Homo sapiens) (UniProt P00533); assay: compounds binding epidermal growth factor receptor – biochemical, small-molecule microarray, 635 nm fluorescence, primary screen (AID 1104); settings: EGFR binding, higher = more signal;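 note: score merges 667 nm emission intensity with spot signal to noise over triplicate slides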
# Epidermal growth factor receptor (Homo sapiens), sequence (P00533 whole entry, looked up): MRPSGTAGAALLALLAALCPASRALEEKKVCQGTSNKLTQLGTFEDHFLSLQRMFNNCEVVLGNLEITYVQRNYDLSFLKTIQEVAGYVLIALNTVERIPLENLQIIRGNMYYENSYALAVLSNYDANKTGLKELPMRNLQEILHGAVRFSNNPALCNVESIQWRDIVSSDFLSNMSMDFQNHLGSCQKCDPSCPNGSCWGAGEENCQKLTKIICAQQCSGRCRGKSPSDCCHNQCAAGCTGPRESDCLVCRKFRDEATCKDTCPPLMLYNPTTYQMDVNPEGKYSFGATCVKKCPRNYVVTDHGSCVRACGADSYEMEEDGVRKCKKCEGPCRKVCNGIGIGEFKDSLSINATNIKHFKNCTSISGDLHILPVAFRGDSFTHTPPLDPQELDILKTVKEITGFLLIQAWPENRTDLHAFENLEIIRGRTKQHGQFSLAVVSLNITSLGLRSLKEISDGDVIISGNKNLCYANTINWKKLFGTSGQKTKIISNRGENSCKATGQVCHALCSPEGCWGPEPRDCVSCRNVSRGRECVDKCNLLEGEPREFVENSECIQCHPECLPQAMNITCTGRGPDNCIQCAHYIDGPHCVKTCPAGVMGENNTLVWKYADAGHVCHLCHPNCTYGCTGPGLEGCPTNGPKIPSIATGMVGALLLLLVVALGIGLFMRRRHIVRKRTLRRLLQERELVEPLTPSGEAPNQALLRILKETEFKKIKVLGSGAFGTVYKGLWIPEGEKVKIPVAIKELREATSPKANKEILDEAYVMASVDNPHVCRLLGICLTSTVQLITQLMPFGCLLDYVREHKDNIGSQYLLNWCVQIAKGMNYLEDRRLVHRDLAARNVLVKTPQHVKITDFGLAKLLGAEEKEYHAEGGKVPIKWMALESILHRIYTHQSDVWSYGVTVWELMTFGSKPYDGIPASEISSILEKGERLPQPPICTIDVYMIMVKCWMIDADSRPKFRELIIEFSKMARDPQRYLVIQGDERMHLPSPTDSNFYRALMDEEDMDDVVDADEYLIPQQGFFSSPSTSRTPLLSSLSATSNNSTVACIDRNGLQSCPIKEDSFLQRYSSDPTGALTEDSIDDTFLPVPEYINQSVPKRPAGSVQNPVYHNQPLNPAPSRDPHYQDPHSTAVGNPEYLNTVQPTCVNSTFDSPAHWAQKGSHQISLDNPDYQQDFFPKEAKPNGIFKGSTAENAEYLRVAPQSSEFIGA
# [8] = biological target: Follistatin-related protein 3 (Homo sapiens) (UniProt O95633); assay: compounds binding follistatin-related protein 3 – biochemical, small-molecule microarray, 635 nm fluorescence, primary screen (AID 1105); settings: FSTL3 binding, higher = more signal;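 note: score merges emission near 667 nm and signal to noise per printed spot across three slides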
# Follistatin-related protein 3 (Homo sapiens), sequence (O95633 whole entry, looked up): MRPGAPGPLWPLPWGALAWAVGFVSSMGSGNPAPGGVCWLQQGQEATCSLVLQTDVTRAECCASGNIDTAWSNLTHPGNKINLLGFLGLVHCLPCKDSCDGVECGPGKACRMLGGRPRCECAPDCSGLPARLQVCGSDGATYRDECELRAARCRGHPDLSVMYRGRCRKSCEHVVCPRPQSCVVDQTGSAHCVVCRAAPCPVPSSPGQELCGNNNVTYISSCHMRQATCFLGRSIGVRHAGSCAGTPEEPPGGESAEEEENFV
# [9] = biological target: Dickkopf-related protein 1 (Homo sapiens) (UniProt O94907); assay: small molecules binding DKK1 protein – biochemical, small-molecule microarray, 635 nm fluorescence scan, primary screen (AID 1106); settings: higher = more signal;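 note: score merges emission near 667 nm with signal to noise over three replicate slides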
# Dickkopf-related protein 1 (Homo sapiens), sequence (O94907 whole entry, looked up): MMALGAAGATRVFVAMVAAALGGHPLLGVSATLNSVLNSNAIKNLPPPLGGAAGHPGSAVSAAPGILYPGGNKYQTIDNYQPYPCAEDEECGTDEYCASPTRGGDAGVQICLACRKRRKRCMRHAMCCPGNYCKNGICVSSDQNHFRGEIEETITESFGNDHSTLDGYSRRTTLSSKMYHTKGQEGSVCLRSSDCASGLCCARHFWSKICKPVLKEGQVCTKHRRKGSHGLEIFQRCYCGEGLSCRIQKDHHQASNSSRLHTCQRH
# [10] = tested on: Inhibin beta A chain (activin A); assay: small molecules binding activin A – biochemical, small-molecule microarray, 635 nm fluorescence scan, primary screen (AID 1107); settings: INHBA, higher = more signal;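 note: mouse activin A protein probed at 4.33 µg/mL on printed slides; score merges bound-protein fluorescence near 667 nm with spot signal-to-noise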
# [11] = tested on: Human papillomavirus type 1a protein E7 (residues 44-93); assay: small molecules binding HPV E7 44-93 – biochemical, small-molecule microarray, residues 44-93, 635 nm fluorescence, primary screen (AID 1108); settings: fluorescence 635 nm, higher = more signal;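 note: E7 fragment applied at 1 µg/mL in TBST for 1 h at 4 C; score combines spot fluorescence with its signal to noise ratio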
# [12] = hepatitis C replication reporter changes, two-sided – Huh7 cells, luciferase reporter, HCV replication inhibitor project, primary screen (AID 1109); settings: Huh7 HCV replicon luciferase reporter, 48 h; higher = more signal;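 note: huh7 hepatoma cells harbouring a luciferase neomycin HCV replicon reporter; luciferase luminescence as measure of HCV replicon replication; test concentration not given here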
# [13] = biological target: Left-right determination factor 2 (Homo sapiens) (UniProt O00292); assay: small molecules binding LEFTY2 protein – biochemical, small-molecule microarray, 635 nm fluorescence scan, primary screen (AID 1110); settings: higher = more signal
# Left-right determination factor 2 (Homo sapiens), sequence (O00292 whole entry, looked up): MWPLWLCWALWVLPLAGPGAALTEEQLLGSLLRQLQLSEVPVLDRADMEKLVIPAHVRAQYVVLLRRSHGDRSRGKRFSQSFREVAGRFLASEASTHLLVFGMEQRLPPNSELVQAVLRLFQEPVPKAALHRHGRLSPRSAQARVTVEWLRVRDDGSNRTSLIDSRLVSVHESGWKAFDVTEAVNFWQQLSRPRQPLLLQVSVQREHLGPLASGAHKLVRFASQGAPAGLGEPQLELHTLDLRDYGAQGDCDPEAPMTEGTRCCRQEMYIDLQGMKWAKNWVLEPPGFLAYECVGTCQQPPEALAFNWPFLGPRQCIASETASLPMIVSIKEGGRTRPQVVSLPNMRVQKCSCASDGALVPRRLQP
# [14] = biological target: Calmodulin-1 (Homo sapiens) (UniProt P0DP23); assay: small molecules binding calmodulin-1 with EGTA – biochemical, small-molecule microarray, Cy5-labelled CALM1, profiling panel (AID 1111); settings: Cy5-CALM1 binding fluorescence, higher = more signal;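 note: labelled calmodulin applied in Tris saline Tween buffer holding calcium plus EGTA and DTT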
# [15] = biological target: Calmodulin-1 (Homo sapiens) (UniProt P0DP23); assay: small molecules binding Ca-loaded calmodulin-1 – biochemical, small-molecule microarray, Cy5-labelled CALM1, plus calcium, artefact control for SMM control-protein annotation, profiling panel (AID 1112); settings: Cy5-CALM1 binding fluorescence, higher = more signal;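 note: score merges spot fluorescence with signal to noise from triplicate slides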
# [16] = probe aWnt5a binding to arrayed compounds – biochemical, biotinylated probe, 635/667 nm fluorescence, primary screen (AID 1113); settings: small-molecule microarray, higher = more signal;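 note: score merges 667 nm fluorescence intensity with signal-to-noise per printed feature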
# [17] = probe aShh binding to arrayed compounds – biochemical, biotinylated probe, 635/667 nm fluorescence, primary screen (AID 1114); settings: small-molecule microarray, higher = more signal;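 note: probe is biotin-labelled aShh protein from a stem cell growth factor screen; measures binding of labelled protein to compounds printed on the slide; score merges feature fluorescence at 667 nm with signal-to-noise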
# [18] = probe aNog binding to arrayed compounds – biochemical, biotinylated probe, 635/667 nm fluorescence, primary screen (AID 1115); settings: small-molecule microarray, higher = more signal;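 note: probe is biotinylated aNog protein used at 0.15 µg/mL for 1 h at 4 C; z-score combines 667 nm fluorescence of each spot with its signal to noise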
# [19] = biological target: Torsin-1A-interacting protein 1 (Homo sapiens) (UniProt Q5JTV8); assay: compound microarray binding of lysate hLAP1 – cell lysate, small-molecule microarray, COS7 lysate, 635/667 nm fluorescence, primary screen (AID 1116); settings: 635 nm fluorescence, higher = more signal
# Torsin-1A-interacting protein 1 (Homo sapiens), sequence (Q5JTV8 whole entry, looked up): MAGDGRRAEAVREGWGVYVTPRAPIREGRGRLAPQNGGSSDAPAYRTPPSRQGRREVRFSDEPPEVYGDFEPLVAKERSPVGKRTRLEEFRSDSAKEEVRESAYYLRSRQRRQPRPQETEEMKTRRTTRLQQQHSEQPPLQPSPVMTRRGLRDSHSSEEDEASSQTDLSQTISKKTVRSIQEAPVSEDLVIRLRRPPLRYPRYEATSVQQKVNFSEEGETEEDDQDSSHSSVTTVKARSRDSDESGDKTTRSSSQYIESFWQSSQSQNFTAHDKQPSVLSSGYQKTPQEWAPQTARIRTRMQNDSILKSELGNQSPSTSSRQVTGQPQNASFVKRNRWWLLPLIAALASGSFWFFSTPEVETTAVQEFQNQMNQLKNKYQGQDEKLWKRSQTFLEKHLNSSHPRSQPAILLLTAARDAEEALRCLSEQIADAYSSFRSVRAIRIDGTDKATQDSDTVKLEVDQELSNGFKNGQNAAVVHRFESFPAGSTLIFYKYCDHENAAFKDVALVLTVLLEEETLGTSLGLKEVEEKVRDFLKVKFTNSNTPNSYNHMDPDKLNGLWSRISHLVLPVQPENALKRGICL
# [20] = biological target: Alpha-bungarotoxin (Bungarus multicinctus) (UniProt P60615); assay: compounds binding labelled alpha-BTX control protein – biochemical, small-molecule microarray, Alexa647 label, 635/667 nm fluorescence, artefact control for SMM control protein annotation, profiling panel (AID 1117); settings: alpha-BTX-A647 binding fluorescence, higher = more signal
# Alpha-bungarotoxin (Bungarus multicinctus), sequence (P60615 whole entry, looked up): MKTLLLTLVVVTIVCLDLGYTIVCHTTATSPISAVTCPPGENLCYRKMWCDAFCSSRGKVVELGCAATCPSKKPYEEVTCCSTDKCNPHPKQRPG
Compound,composite z-score [1],composite z-score [2],composite z-score [3],z-score [4],composite z-score [5],composite z-score [6],composite z-score [7],composite z-score [8],composite z-score [9],composite z-score [10],composite z-score [11],z-score [12],composite z-score [13],composite z-score [14],composite z-score [15],composite z-score [16],composite z-score [17],composite z-score [18],composite z-score [19],composite z-score [20]
C=C(COC)C(=O)CC[C@H](OC(=O)c1ccccc1-c1ccccc1C(=O)O)c1ccccc1OCCO,1.52,-0.227,-0.053,-0.51 (inactive),0.595,0.264,-0.124,0.159,0.307,1.1,-0.15,-1.46,0.273,0.209,-0.749,-0.118,0.267,0.0707,0.423,0.737
C[N+](C)(C)CCCCNC(=O)[C@@H]1C[C@@H]2C(=O)NCC(=O)N2[C@@H]1c1cccc(OCCO)c1,0.594,-0.365,-0.211,-1.49 (inactive),1.16,0.68,0.627,1.39,1.72,-0.0907,0.299,0.703,1.08,-0.189,-0.131,0.0519,0.0756,0.145,1.66,1.89
O=C(O)[C@H]1C[C@H]2C(=O)N[C@@H](Cc3ccccc3)C(=O)N2[C@H]1c1ccc(O)cc1,1.56,0.844,0.913,-0.282 (inactive),-0.349,0.661,-0.502,-0.192,-0.0944,0.945,-0.067,-0.262,-0.307,-0.195,0.504,-0.0678,-0.0783,0.586,0.777,0.824
C[N+](C)(C)CCCC[C@@H]1NC(=O)[C@H]2C[C@@H](C(=O)NCCCCCN)[C@@H](c3cccc(OCCO)c3)N2C1=O,1.19,1.23,1.02,-1.82 (inactive),0.837,0.985,-0.0784,0.564,0.044,1.63,1.2,-0.295,-1.17,1.3,0.767,0.133,0.302,0.708,1.91,2.15
